The source of these data is PubChem BioAssay (NCI).

This is part of a sample that, as a whole, favours compounds with a hit. Of some 83,000 tested, about 20% had one in any assay.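 Step 1: grow cells in 96-well plates. Step 2: add test compound at a single concentration. Step 3: incubate 48 h. Step 4: record percent growth.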 A number with no mark means an inactive call. Activity calls are given as the source filed them. Rule for the calls: active = growth percent below 10; inactive = the rest.

Some test systems named below: NCI-H23 lung; NCI-H226 lung; NCI-H322M lung; HOP-62 NSCLC; HOP-92 NSCLC; NCI-H522 lung; A549/ATCC NSCLC; 786-0 renal; COLO 205 colon; NCI-H460 lung.
What all share (assay): NCI-60 one-dose screen, 48 h (100 = growth as untreated, 0 = no growth, -100 = all killed)
Common to all, as to settings: 10 µM

Take `CCOc1ccc(/C=N/N=C(N)N)cc1OCC`: the growth was 92% in the assay with NCI-H23 lung; 93.3% in the assay on NCI-H226 lung; 110% in the assay on NCI-H322M lung; 106% with HOP-62 NSCLC; 99.4% with HOP-92 NSCLC; 99.2% in the assay on NCI-H522 lung. Also, the growth with A549/ATCC NSCLC is 95.7%; in the assay on 786-0 renal, 100%; in the assay on COLO 205 colon, 107%.
In the case of `N/N=C(/Cc1ccccc1)NNC(N)=S`, the growth in the assay on NCI-H23 lung is 99%; with NCI-H226 lung it was 108%; in the assay on NCI-H322M lung, 82.7%; with NCI-H460 lung, 103%; in the assay with HOP-92 NSCLC, 119%; with NCI-H522 lung, 72.4%. Moreover, the growth was 74.4% with A549/ATCC NSCLC and 111% in the assay with 786-0 renal.
For `Cc1cccc(CO)c1`, the growth in the assay with NCI-H23 lung was 94.5%; in the assay on NCI-H226 lung it was 99%; in the assay with NCI-H322M lung, 102%; in the assay on NCI-H460 lung, 105%; in the assay on HOP-92 NSCLC, 102%; with NCI-H522 lung, 105%. Moreover, the growth in the assay with A549/ATCC NSCLC was 102%; in the assay on 786-0 renal it was 104%; in the assay on COLO 205 colon, 105%.
On to `C/C(=C\c1ccc([N+](=O)[O-])cc1)C(=O)O`, for which the growth was 102% in the assay with NCI-H23 lung; 98.3% in the assay on NCI-H226 lung; 111% in the assay with NCI-H322M lung; 102% in the assay with NCI-H460 lung; 95.1% with HOP-92 NSCLC; 87.1% with NCI-H522 lung. Besides, the growth in the assay on A549/ATCC NSCLC is 91.7%; in the assay with 786-0 renal, 96.7%.
On to `CC(C)CCOC(=O)c1ccccc1`, for which the growth is 106% with NCI-H23 lung; 102% in the assay on NCI-H226 lung; 95.6% in the assay with NCI-H322M lung; 106% in the assay with NCI-H460 lung; 101% in the assay with HOP-92 NSCLC; 104% in the assay with NCI-H522 lung. Further, the growth in the assay with A549/ATCC NSCLC is 102%; in the assay on 786-0 renal, 99.8%; in the assay on COLO 205 colon it was 105%.
Consider `COc1cccc(O)c1O`, for which the growth was 56.3% in the assay with NCI-H23 lung; 101% with NCI-H226 lung; 98.6% in the assay with NCI-H322M lung; 103% in the assay with NCI-H460 lung; 93.7% in the assay on HOP-92 NSCLC; 79% with NCI-H522 lung. Besides, the growth in the assay on A549/ATCC NSCLC is 101%; in the assay with 786-0 renal, 88.1%; in the assay with COLO 205 colon, 108%.
Turning to `Nc1ccccc1SC(CC(=O)c1ccccc1)c1c(Cl)cccc1Cl` (stereo not drawn), the growth was 76.1% in the assay with NCI-H23 lung; 96.6% in the assay on NCI-H226 lung; 91.8% in the assay with NCI-H322M lung; 73.4% with HOP-62 NSCLC; 84.8% in the assay with NCI-H460 lung; 96.8% with 786-0 renal. Further, the growth with COLO 205 colon is 91.8%.
For the compound `O=C(O)/C=C/C(=O)NCc1ccccc1`, the growth in the assay on NCI-H23 lung was 107%; in the assay on NCI-H226 lung, 98.4%; in the assay on NCI-H322M lung, 93.5%; in the assay on HOP-62 NSCLC it was 101%; in the assay on NCI-H460 lung, 104%; in the assay with 786-0 renal it was 98.9%. The growth in the assay with COLO 205 colon was 106%.
As for `CC(=O)OC1CC2C(C)(C)OC3CC(=O)OCC32C2CCC3(C)C(=CCC3c3ccoc3)C12C` (stereo not drawn), the growth with NCI-H23 lung is 108%; in the assay on NCI-H226 lung it was 98.7%; in the assay on NCI-H322M lung, 111%; with NCI-H460 lung, 108%; in the assay with HOP-92 NSCLC, -13% (active); with NCI-H522 lung, 35.6%. For the same compound, the growth is 104% in the assay with A549/ATCC NSCLC, 103% in the assay with 786-0 renal and 76.1% with COLO 205 colon.
`CC1OC(Oc2c(-c3ccc(O)c(O)c3)oc3cc(O)cc(O)c3c2=O)C(O)C(O)C1O` (stereo not drawn): the growth in the assay on NCI-H23 lung was 102%; with NCI-H226 lung it was 96.1%; in the assay on NCI-H322M lung, 106%; with NCI-H460 lung it was 105%; in the assay on HOP-92 NSCLC it was 88.6%; in the assay with NCI-H522 lung, 102%. The growth with A549/ATCC NSCLC is 102%; in the assay with 786-0 renal it was 108%; with COLO 205 colon, 104%.
In the case of `O=C1C=CC(=O)N1c1ccc(I)cc1Cl`, the growth in the assay with NCI-H23 lung was 100%; in the assay on NCI-H226 lung, 108%; in the assay with HOP-62 NSCLC, 90.7%; in the assay on NCI-H460 lung it was 109%; in the assay with NCI-H522 lung, -29.7% (active); in the assay with A549/ATCC NSCLC, 46%. Moreover, the growth was 97% in the assay on 786-0 renal and 113% in the assay with COLO 205 colon.
Consider `COc1ccc(OC)c(/C=C2\CCc3ccccc3C2=O)c1`, for which the growth with NCI-H23 lung was 62.7%; in the assay with NCI-H226 lung it was 76.5%; in the assay on NCI-H322M lung it was 70%; with NCI-H460 lung, 13.9%; in the assay on NCI-H522 lung, 22.5%; with A549/ATCC NSCLC, 42.6%. Moreover, in the assay with 786-0 renal, the growth is 46.9%.
On to `Nc1ncnc2c1nc(N)n2C1OC(CO)C(O)C1O` (stereo not drawn), for which the growth with NCI-H23 lung is -22.9% (active); with NCI-H226 lung, -75.4% (active); with HOP-62 NSCLC, -52.9% (active); in the assay with NCI-H460 lung, -60.3% (active); in the assay with HOP-92 NSCLC, -29.8% (active); in the assay on NCI-H522 lung it was -63.3% (active). In addition, the results for the growth with A549/ATCC NSCLC, in the assay on 786-0 renal and in the assay with COLO 205 colon were -25.8% (active), -85.6% (active) and -86.8% (active), respectively.
Turning to `COCCOCCCl`, the growth in the assay on NCI-H23 lung is 102%; with NCI-H226 lung it was 101%; in the assay with NCI-H322M lung it was 112%; with NCI-H460 lung it was 104%; in the assay with HOP-92 NSCLC it was 95%; with NCI-H522 lung, 101%. Besides, the growth in the assay on A549/ATCC NSCLC was 106%; in the assay on 786-0 renal, 105%; in the assay with COLO 205 colon it was 107%.
For `O=S(=O)(O)c1cc(O)c2c(N=Cc3ccccc3O)c(S(=O)(=O)O)ccc2c1`, the growth was 101% in the assay on NCI-H23 lung; 101% in the assay on NCI-H226 lung; 93.7% in the assay on NCI-H322M lung; 105% with NCI-H460 lung; 91.4% in the assay on NCI-H522 lung; 111% in the assay on A549/ATCC NSCLC. In addition, the growth is 99.8% in the assay with 786-0 renal and 119% with COLO 205 colon.
On to `CC(=O)NC(N)=S`, for which the growth was 103% in the assay on NCI-H23 lung; 103% with NCI-H226 lung; 110% with HOP-62 NSCLC; 105% in the assay with NCI-H460 lung; 95.6% in the assay on NCI-H522 lung; 96.1% with A549/ATCC NSCLC. The values for the growth in the assay on 786-0 renal and with COLO 205 colon were 105% and 120%, respectively.
As for `CCOC(=O)CNN`, the growth is 102% in the assay with NCI-H23 lung; 90.7% in the assay with NCI-H226 lung; 98% in the assay with NCI-H322M lung; 99.6% with NCI-H460 lung; 96.7% with NCI-H522 lung; 101% with A549/ATCC NSCLC. Also, the figures for the growth with 786-0 renal and in the assay on COLO 205 colon were 106% and 110%, respectively.
On to `O=C(O)CCCc1ccccc1`, for which the growth in the assay on NCI-H23 lung was 103%; in the assay with NCI-H226 lung, 108%; in the assay with NCI-H460 lung, 115%; in the assay with HOP-92 NSCLC it was 105%; in the assay with A549/ATCC NSCLC, 102%; in the assay on 786-0 renal, 97.4%. The growth in the assay on COLO 205 colon was 110%.
